# Compound activity from PubChem.
# A3A deaminase: inhibitors of human APOBEC3A DNA deaminase; inhibition, % at 20 µM; actives 0.41% (n = 330,000); recombinant A3A, FAM/TAMRA ssDNA deamination fluorescence; P31941;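 active means at least 40% inhibition at 20 µM here, with at most 30% in a related deaminase screen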;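 further: plate controls were A3A with DMSO for no effect and wells lacking A3A enzyme for full effect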
# NPR1 activator: GC-A (human) enzyme activation; actives 0.14% (n = 370,000); HEK293 GC-A cells, cGMP TR-FRET, EC30 ANP; 0% at EC30 ANP, 100% saturating ANP; P16066; activation, % at 10 µM; in the data active means activation above about 40%
# NPR2 activator: GC-B (human) receptor activation; HEK293-GC-B cells, CNP EC30, cGMP TR-FRET; 0% at EC30 CNP, 100% saturating CNP; activation, % at 10 µM; P20594; actives 0.11% (n = 370,000);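 active means activation at 10 µM reaching about 35% in either raw or pattern-adjusted values, limit read from the data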
# Target sequence (P20594 whole entry, looked up): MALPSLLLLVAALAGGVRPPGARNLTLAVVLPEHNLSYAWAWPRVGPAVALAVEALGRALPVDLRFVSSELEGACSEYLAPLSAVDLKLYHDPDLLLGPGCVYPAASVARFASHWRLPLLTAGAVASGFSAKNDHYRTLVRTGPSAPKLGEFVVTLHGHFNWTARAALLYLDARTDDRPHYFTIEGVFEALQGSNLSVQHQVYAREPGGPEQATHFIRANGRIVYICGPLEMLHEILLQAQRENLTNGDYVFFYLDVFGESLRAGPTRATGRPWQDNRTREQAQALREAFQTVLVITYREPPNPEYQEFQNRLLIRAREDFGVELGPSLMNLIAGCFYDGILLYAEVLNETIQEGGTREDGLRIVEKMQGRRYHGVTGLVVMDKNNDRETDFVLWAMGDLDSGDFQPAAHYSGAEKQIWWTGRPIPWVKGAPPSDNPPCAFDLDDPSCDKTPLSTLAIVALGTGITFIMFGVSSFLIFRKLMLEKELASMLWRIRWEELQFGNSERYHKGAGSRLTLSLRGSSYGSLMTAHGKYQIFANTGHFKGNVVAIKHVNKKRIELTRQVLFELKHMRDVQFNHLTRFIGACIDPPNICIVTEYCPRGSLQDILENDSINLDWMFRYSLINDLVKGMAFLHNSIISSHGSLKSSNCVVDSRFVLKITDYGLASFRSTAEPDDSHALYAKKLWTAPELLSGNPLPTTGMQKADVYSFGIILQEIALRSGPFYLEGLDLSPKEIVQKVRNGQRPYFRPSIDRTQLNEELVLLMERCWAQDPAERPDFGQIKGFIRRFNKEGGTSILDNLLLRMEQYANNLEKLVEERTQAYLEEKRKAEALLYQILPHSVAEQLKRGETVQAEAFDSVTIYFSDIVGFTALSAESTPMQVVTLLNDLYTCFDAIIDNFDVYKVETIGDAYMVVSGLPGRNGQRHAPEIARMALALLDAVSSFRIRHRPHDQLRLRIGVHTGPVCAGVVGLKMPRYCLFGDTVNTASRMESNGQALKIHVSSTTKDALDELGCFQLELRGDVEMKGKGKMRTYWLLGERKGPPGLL
# A3G deaminase: blocks human APOBEC3G single-stranded DNA deamination | recombinant A3G, ssDNA deamination FAM/TAMRA fluorescence | AID 493012 | actives 0.28% (n = 330,000) | inhibition, % at 20 µM;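 active means inhibition of at least 40% at 20 µM, with no more than 30% in the related APOBEC3A deaminase screen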;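 further: plate controls were DMSO wells with A3G for no effect and wells lacking A3G enzyme for full effect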
# PfGluPho inh: PfG6PD (Plasmodium falciparum) enzyme inhibition. actives 0.78% (n = 350,000). AID 504690. PfGluPho enzyme, NADPH resazurin-diaphorase fluorescence. inhibition, % at 20 µM;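 active means inhibition reaching at least a set limit at 20 µM in the primary screen, cut at about 59% in these data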;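 further: 0% = DMSO wells with substrate and 100% = DMSO wells lacking glucose-6-phosphate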
# Neddyl block: blocks human cullin neddylation; TR-FRET cullin neddylation, biochemical; P61081+Q13564; actives 0.58% (n = 360,000); AID 651699; inhibition, % at 25 µM; in the data active means inhibition above about 36%
# PfG6PD confirm: confirmation of Plasmodium falciparum G6PD inhibitors | shares compounds with PfGluPho inh | inhibition, % at 20 µM | actives 34% (n = 2,400) | recombinant PfGluPho, NADPH-diaphorase-resazurin fluorescence;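 active means inhibition of at least 50% at 20 µM in any single replicate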;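 further: 0% = DMSO with substrate and 100% = DMSO lacking glucose-6-phosphate substrate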
# Diaph ctr 10uM: counter-screen for P. falciparum G6PD inhibitors: diaphorase inhibitors, oxidizers; shares compounds with PfGluPho inh; diaphorase-coupled resazurin reduction, fluorescence, NADPH 10 uM; actives 39% (n = 820); inhibition, % at 20 µM;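 active means average inhibition reaching 50% or more with the compound at 20 µM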;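 further: resorufin red fluorescence formed as diaphorase reduces resazurin using NADPH; 0% = DMSO with enzyme and 100% = DMSO without enzyme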
# Diaph ctr 30uM: counter-screen for P. falciparum G6PD inhibitors: diaphorase inhibitors, oxidizers; actives 29% (n = 820); Diaphorase/resazurin coupled assay, resorufin fluorescence, 30 uM NADPH; inhibition, % at 20 µM; AID 504863; shares compounds with PfGluPho inh;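 active means inhibition averaging 50% or more, tested at 20 µM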;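 further: 0% = DMSO with enzyme and 100% = DMSO wells lacking diaphorase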
# * = called active by the depositor; / = no result given. This is a sample that favours compounds with a hit; in the whole collection about 2% have one here.
SMILES,A3A deaminase,NPR1 activator,NPR2 activator,A3G deaminase,PfGluPho inh,Neddyl block,PfG6PD confirm,others
O=S(=O)(c1ccc(Oc2ncnc3scc(-c4ccccc4)c23)cc1)N1CCOCC1,-3.0,-3.7,-2.8,-5.0,5.5,-50.8,/,
Cn1nc(C(F)(F)F)c2cc(NC(=O)OCc3ccc(F)cc3)sc21,-0.9,3.2,7.2,-3.8,59.0*,-12.1,4.2,
COc1ccc(-c2cc3ccc(F)cc3cn2)cc1,-0.2,3.5,-4.9,2.1,68.6*,-1.1,21.9,
Cc1ccc2cccc(NS(=O)(=O)c3ccccc3)c2n1,-0.9,9.9,7.3,-1.5,139.2*,/,105.1*,Diaph ctr 10uM=102.5*;Diaph ctr 30uM=79.9*
O=C(O)c1cc(/C=C/c2ccc(N3CCOCC3)cc2)nc2ccccc12,4.4,14.2,-3.0,-0.6,-1.1,37.9,/,
COc1cc(CNc2ccc(N3CCCC3)cc2)ccc1OCc1ccccc1,/,-8.3,-21.0,/,53.8,30.4,/,
Cc1cccc(C(=O)Nc2ccc(C(=O)c3ccncc3)cc2)c1,/,1.8,1.7,/,64.3*,-46.4,9.6,
CC(=O)c1sc(=S)n(-c2ccccc2)c1C,-3.3,0.4,1.7,-5.9,-1.6,-20.8,/,
S=c1[nH]nc(-c2cc(-c3ccccc3)n[nH]2)n1N=Cc1c[nH]c2ccccc12,/,-3.9,-11.6,/,/,/,/,
COc1ccc(NC(=O)C2Cc3ccccc3CN2C(=O)c2ccccc2)cn1 (stereo unspecified),-0.5,-0.9,1.5,0.5,60.6*,4.7,48.1,
O=C(Nc1nnc(C2CCCCC2)s1)c1ccc(Br)s1,5.3,5.9,-5.0,-5.5,48.8,-444.0,/,
Cc1nc(Nc2cnc(/C=C/c3cc(C(=O)Nc4cccc(C(F)(F)F)c4)ccc3C)cn2)cc(N2CCNCC2)n1,-0.2,/,/,-4.0,62.3*,/,-12.3,
CCC(=O)OCCNc1cc(Sc2nc3ccccc3s2)c2nonc2c1[N+](=O)[O-],-2.4,33.7,28.2,11.6,79.2*,-15.7,64.0*,Diaph ctr 10uM=-5.0;Diaph ctr 30uM=-5.7
Cc1nn(C(=O)CNS(=O)(=O)c2ccccc2)c(C)c1Sc1ccc(Cl)cc1,5.4,8.0,15.2,0.8,80.1*,5.1,20.2,
Cc1c(Cl)cccc1N=Cc1ccc([N+](=O)[O-])s1,6.2,8.5,-1.1,-1.4,77.4*,1.1,-5.2,
Oc1ccc(N2CCN(C(=S)NCCc3ccccc3)CC2)cc1,-1.9,-2.1,-11.8,14.0,67.2*,-4.9,10.6,
CS(=O)(=O)N1c2ccccc2C[C@H]1Cc1cc2ccccc2o1,/,-5.0,-4.2,/,/,/,/,
CC1(C)CC(=O)C2=C(C1)NC(=S)C(C#N)C21CCCCC1 (stereo unspecified),-2.5,3.0,2.3,32.2,76.4*,1.7,18.0,
COc1ccc(C(=O)c2[nH]c(N)c(C(=O)c3c[nH]c4ccccc34)c2-c2ccc(OC)cc2)cc1,/,-1.7,1.7,/,/,/,/,
CC1=CC(=O)C=C(C)C1=NOS(=O)(=O)c1ccccc1,/,-12.1,-10.2,/,112.4*,-16.8,111.4*,Diaph ctr 10uM=102.7*;Diaph ctr 30uM=100.5*
O=C(/C=C/c1ccc(-c2ccccc2)o1)c1ccccc1,-1.0,-2.8,-0.2,-3.9,111.3*,1.1,4.9,
COc1ccccc1Nc1nnc(SCc2cc(=O)n3cc(C)ccc3n2)s1,1.6,0.9,3.9,1.4,69.3*,-6.4,44.7,
CC(Sc1nc(N2CCOCC2)c2c(c1C#N)CC(C)(C)OC2)C(=O)Nc1ccccc1 (stereo unspecified),0.0,-9.0,-9.3,-6.7,59.9*,-5.4,-10.5,
Cc1nn(-c2ccccc2)c(Cl)c1/C=N/NC(N)=O,5.0,-7.4,-4.4,-1.1,3.3,-1.3,/,
C=CCN1[C@@H](C)COc2cccc(N3CCSCC3)c2S1(=O)=O,/,-3.9,-2.8,/,/,/,/,
SMILES,A3A deaminase,NPR1 activator,NPR2 activator,A3G deaminase,PfGluPho inh,Neddyl block,PfG6PD confirm,others
Brc1cccc(-c2nnc(SCc3nc4ccccc4[nH]3)o2)c1,1.4,-8.6,-2.6,3.9,60.1*,-9.3,13.1,
Cc1ccccc1NC1=C/C(=N\S(=O)(=O)c2cccs2)c2ccccc2C1=O,0.7,4.8,11.1,-5.7,99.3*,-52.3,/,
Cc1ccc(/C=C/C(=O)NCCc2cccc(Cl)c2)o1,-5.5,-12.1,-4.0,22.7,62.5*,-6.4,49.1*,Diaph ctr 10uM=-5.9;Diaph ctr 30uM=16.2
Cc1ccc2nc(SCC(=O)NC3CCCc4ccccc43)[nH]c2c1 (stereo unspecified),-0.7,-2.6,-2.7,-9.7,75.3*,5.0,58.7*,Diaph ctr 10uM=64.3*;Diaph ctr 30uM=42.1
O=S(=O)(Nc1cccc2ncccc12)c1cccs1,2.2,/,/,4.4,98.8*,/,61.2*,Diaph ctr 10uM=61.5*;Diaph ctr 30uM=56.4*
CC(C)c1ccc(C2CC(=O)N3CN(Cc4ccco4)CSC3=C2C#N)cc1 (stereo unspecified),1.7,10.5,4.0,0.6,61.4*,-4.0,16.4,
CC(=O)N1c2cc(S(=O)(=O)N3CCN(c4ccccc4F)CC3)c(Br)cc2CC1C (stereo unspecified),/,-4.0,-3.4,/,/,/,/,
CCCCNc1cc(NC(C)=O)cc2cc(OC)c(OC)cc12,-6.9,-9.5,-4.6,-9.4,72.1*,15.3,43.0,
CCOC(=O)c1csc(NC(=O)C2CCCN(S(=O)(=O)c3cccs3)C2)n1 (stereo unspecified),/,3.2,-0.7,/,/,/,/,
COc1ccc(-c2nnc(SCc3c(F)cccc3F)n2N)cc1,/,1.8,-3.4,/,/,/,/,
COc1ccc2c(c1)CNC2CS(=O)(=O)NCCc1ccccc1 (stereo unspecified),/,-2.5,-1.9,/,/,/,/,
C[C@H]1COc2cc(Br)ccc2S(=O)(=O)N1Cc1cn(Cc2ccc(Br)cc2)nn1,/,-7.5,-8.2,/,/,/,/,
CC(=O)Nc1cc([N+](=O)[O-])ccc1OCc1ccccc1,/,-0.3,0.0,/,72.4*,-26.8,50.1*,Diaph ctr 10uM=45.0;Diaph ctr 30uM=36.8
Cc1ccc(/C=C/C(=O)N2CC(=O)Nc3ccccc32)o1,-1.7,0.4,0.6,-0.2,72.5*,-6.1,23.3,
CN(C)c1ccc2nc3ccc(=[N+](C)C)cc-3sc2c1,26.3,-164.0,-328.7,25.5,112.1*,-179.9,84.0*,Diaph ctr 10uM=79.5*;Diaph ctr 30uM=78.3*
Cc1cc(=O)c(C(=O)O)nn1-c1cccc(C(F)(F)F)c1,0.7,6.0,4.8,-3.8,-2.0,-1.1,/,
